From PubChem
An excerpt weighted towards active compounds, which were near 19% of everything screened.
HepG2 tox-1 – qHTS for Inhibitors of TGF-b: Cytotox Counterscreen; HepG2 CAGA-GFP viability, ATP luminescence, 18 h; Potency, µM (titrated, usually from 46.1 µM), for inactives: top-dose activity change, negative = cytotoxicity, usual class: cytotoxic; 410,000 compounds, 0.76% hits; AID 588856, 2011; also: potency is read from the fitted curve at half-maximal effect
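HepG2 CAGA-GFP cells (1000/well, DMEM with 1% FBS) received compound, then TGF-beta at 500 pg/mL final, and were incubated 18 hours at 37 degrees C. Viability was read by CellTiter-Glo luminescence. Media-only wells were set as complete cell-killing and DMSO as no toxicity.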
DT40 TDP1 CPT – qHTS for Inhibitors of human tyrosyl-DNA phosphodiesterase 1 (TDP1): qHTS in cells in presence of CPT; chicken DT40 Tdp1-/-;hTDP1 cells + 20 nM CPT, ATP luminescence, 48 h; AID 686979, 2013; Potency, µM (titrated, usually from 46.2 µM), for the others: at the top dose activity change, negative = growth inhibition, actives largely listed as inhibitors; 420,000 compounds, 12% hits; also: potency is read from the fitted curve at half-maximal effect; % is scaled to controls: 0 for no effect and ±100 for the full control effect; nearly all actives have a fitted effect of over 55% in size
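Cell growth measured by CellTiter-Glo luminescence after a minimum 48 h, 37 C compound exposure with 20 nM CPT in Tdp1-knockout DT40 cells stably expressing hTDP1, seeded 400/well; qHTS titration format.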
S-ASM inh – Inhibitors of Secretory Acid Sphingomyelinase (S-ASM): qHTS | Sphingomyelin phosphodiesterase (Homo sapiens), P17405 | placental ASM, HMU-PC fluorogenic substrate, 60 min | Potency, µM (titrated, usually from 57.5 µM), inactives show at the top dose activity change, negative = inhibition, hits mostly inhibitors | 340,000 compounds, 0.006% hits; also: potency is read from the fitted curve at half-maximal effect
Target sequence (P17405 47-631 limits assumed): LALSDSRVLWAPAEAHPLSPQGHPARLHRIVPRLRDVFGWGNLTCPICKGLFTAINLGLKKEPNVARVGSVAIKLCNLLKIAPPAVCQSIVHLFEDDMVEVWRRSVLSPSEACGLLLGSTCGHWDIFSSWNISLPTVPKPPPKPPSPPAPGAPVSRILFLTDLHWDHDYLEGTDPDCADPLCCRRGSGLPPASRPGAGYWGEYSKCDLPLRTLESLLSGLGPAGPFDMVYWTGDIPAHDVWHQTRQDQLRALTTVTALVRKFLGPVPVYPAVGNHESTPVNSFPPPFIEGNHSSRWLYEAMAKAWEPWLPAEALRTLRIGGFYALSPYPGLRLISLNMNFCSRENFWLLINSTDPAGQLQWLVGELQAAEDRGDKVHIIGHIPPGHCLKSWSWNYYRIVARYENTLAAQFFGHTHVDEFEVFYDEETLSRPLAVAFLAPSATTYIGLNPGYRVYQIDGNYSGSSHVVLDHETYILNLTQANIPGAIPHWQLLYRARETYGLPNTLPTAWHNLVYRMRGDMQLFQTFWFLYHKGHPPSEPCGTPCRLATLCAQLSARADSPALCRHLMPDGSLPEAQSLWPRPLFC
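Steps: dispense placental human ASM, pin compound, wait 10 min at room temperature, add HMU-PC0 substrate at 9 uM final, incubate 60 min at 37 °C, add stop solution raising pH to 10, read fluorescence.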
IL-1B inflam inh – qHTS for Inhibitors of Inflammasome Signaling: IL-1-beta AlphaLISA Primary Screen; THP-1 LPS/ATP IL-1B secretion, AlphaLISA, 16 h; active compounds read low; activity change, % at 57.5 µM; 360,000 compounds, 4.7% hits; in the data active = activity change below about -50%; inconclusive = mostly about -30% to -49%; also: % is scaled to controls: 0 for no effect and ±100 for the full control effect
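THP-1 cells pretreated 1 hr with compounds (up to 57.5 uM final), then stimulated with LPS (250 ng/mL final) plus ATP (1.25 mM final); secreted IL-1B measured by AlphaLISA after 16 hr, decreased signal indicating inhibition.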
TDP1 cell noCPT – qHTS for Inhibitors of human tyrosyl-DNA phosphodiesterase 1 (TDP1): qHTS in cells in absence of CPT; 420,000 compounds, 15% hits; Potency, µM (titrated, usually from 46.2 µM), without a hit: top-dose activity change, negative = growth inhibition, usual class: inhibitors; DT40 Tdp1-/- hTDP1 cells, no CPT, ATP luminescence, 48 h; also: potency is read from the fitted curve at half-maximal effect; % is scaled to controls: 0 for no effect and ±100 for the full control effect; nearly all actives have a fitted effect of over 55% in size
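Luminescent ATP content (CellTiter-Glo) served as the growth readout. Knockout chicken DT40 cells expressing human TDP1 were exposed to compounds without camptothecin for a minimum 48 hr at 37 °C.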
TGFb inhibitor – qHTS for Inhibitors of TGF-b; HepG2 CAGA-GFP TGF-b/SMAD3 reporter, GFP fluorescence, 18 h; TGF-beta stimulated, 500 pg/mL final; Potency, µM (highest dose often 46.1 µM), for the others: at the top dose activity, negative = inhibition, usual class: inhibitors; 410,000 compounds, 1.2% hits; also: potency is read from the fitted curve at half-maximal effect; % is scaled to controls: 0 for no effect and ±100 for the full control effect; nearly all actives have a fitted effect of over 65% in size
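First, reporter cells (HEPG2 CAGA-GFP) rested 2 h at 37 degrees C. Next, compounds were pinned in and TGF-beta added to 500 pg/mL final. After 18 h, GFP was imaged per cell and summed per well.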
TGFb confirm – qHTS for Inhibitors of TGF-b: Confirmation of Cherry Picks; shares compounds with TGFb inhibitor; HepG2 CAGA-GFP TGF-b reporter, GFP fluorescence, 18 h; cells stimulated with TGF-beta, 500 pg/mL; Potency, µM (highest dose often 46.1 µM), inactives show top-dose activity, negative = inhibition, hits mostly inhibitors; 1,600 compounds, 63% hits; AID 720534, 2013; also: potency is read from the fitted curve at half-maximal effect; % is scaled to controls: 0 for no effect and ±100 for the full control effect; nearly all actives have a fitted effect of over 65% in size
HepG2 tox-2 – qHTS for Inhibitors of TGF-b: Cytotox Counterscreen for Cherry Picks; shares compounds with TGFb inhibitor; HepG2 CAGA-GFP viability, ATP luminescence, 18 h; cells stimulated with TGF-beta, 500 pg/mL; Potency, µM (doses to about 46.1 µM), for inactives: top-dose activity, negative = cytotoxicity, hits mostly inhibitors; 1,600 compounds, 27% hits; also: potency is read from the fitted curve at half-maximal effect; % is scaled to controls: 0 for no effect and ±100 for the full control effect; nearly all actives have a fitted effect of over 70% in size
CCL64 TGFb inh – qHTS for Inhibitors of TGF-b: CCL64 Cells Orthogonal Assay for Cherry Picks; shares compounds with TGFb inhibitor; CCL64 CAGA-GFP reporter, TGF-b stimulated, GFP fluorescence, 18 h; Potency, µM (doses to about 46.1 µM), inactives show at the top dose activity, negative = inhibition, actives largely listed as inhibitors; 1,600 compounds, 41% hits; AID 720536, 2013; also: potency is read from the fitted curve at half-maximal effect; nearly all actives have a fitted effect of over 65% in size
TGFb COP inh – qHTS for Inhibitors of TGF-b: Hit Validation in HepG2 Cells using COP promoter. shares compounds with TGFb inhibitor. 1,600 compounds, 3% hits. HepG2 COP-GFP TGF-b reporter, GFP fluorescence, 18 h; cells stimulated by added recombinant TGF-beta. Potency, µM (doses to about 46.1 µM), inactives show top-dose activity, negative = inhibition, actives largely listed as inhibitors. AID 720537, 2013; also: potency is read from the fitted curve at half-maximal effect; nearly all actives have a fitted effect of over 70% in size
Numbers without * were called inactive; i = inactive; ? = inconclusive; nt = no result given. Unless noted, calls follow the shape of the dose curve; as a rule, active = well fitted curve in the direction sought with a large enough effect; inconclusive = small, poorly fitted or top-dose-only effect, or another doubt; inactive = no such curve, though single readings can be large; an effect the other way counts as inactive or inconclusive.

SMILES	HepG2 tox-1	DT40 TDP1 CPT	S-ASM inh	IL-1B inflam inh	TDP1 cell noCPT	TGFb inhibitor	TGFb confirm	HepG2 tox-2	CCL64 TGFb inh	TGFb COP inh
Cc1nc2nc(CCNS(=O)(=O)c3ccc(Cl)cc3)cn2nc1C	13.4%	-3.3%	i	8.8	13.1%	2.1%	nt	nt	nt	nt
O=C(NCC1(N2CCOCC2)CCCC1)c1cnn(-c2nccc(-c3ccco3)n2)c1C1CC1	nt	?	nt	nt	-29.0%	nt	nt	nt	nt	nt
COc1cccc(NS(=O)(=O)c2csc(C(N)=O)c2)c1	-33.8%	?	-0.6%	29.5	-21.3%	-1.3%	nt	nt	nt	nt
CC(C)C[C@@H](CN1CCCC1CN1C(=S)NC[C@@H]1Cc1ccc(O)cc1)N1C[C@H](Cc2ccc(O)cc2)N(CC2CCCCCC2)C1=S (stereo partly drawn)	-110.6%	14.6µM*	?	-82.7*	8.2µM*	5.62µM*	20.6µM*	?	13µM*	?
COc1cc(OC)c(NC(=O)c2cncn2-c2ccc(F)cc2)cc1Cl	-17.6%	3.1%	-0.5%	32.5	4.6%	-4.2%	nt	nt	nt	nt
COc1ccccc1NS(=O)(=O)c1cccc(NC(=O)Nc2ccccc2)c1	-25.4%	?	-21.6%	-79.1*	14.6µM*	10µM*	?	?	?	57.2%
N#C/C(=C\c1ccc(Sc2nc3ccccc3[nH]2)o1)c1ccccc1	51.9%	?	6.3%	-72.9*	18.4µM*	10µM*	9.2µM*	?	?	46.6%
CCOc1ccc(-n2c(C)cc(/C=N/NC(=O)C(N)=O)c2C)cc1	-1.4%	5.4%	1.2%	10.9	-18.5%	22.5%	nt	nt	nt	nt
COc1ccc(CNc2cccc3[nH]c(C(F)(F)F)nc23)cc1OC	-30.6%	?	-4.7%	-8.8	20.6µM*	5.62µM*	?	-3.6%	-20.9%	-9.2%
CC(=O)Nc1ccc(S(=O)(=O)c2ccnc3cc(Cl)ccc23)cc1	-74.6%	11.6µM*	nt	-102.6*	9.2µM*	10µM*	23.1µM*	?	20.6µM*	14.7%
